Source: PubChem BioAssay AID488913 (National Center for Advancing Translational Sciences (NCATS), 2010)
Values joined by “and” are separate entries in the source; they are usually repeats but may differ in a detail not shown here. Equal entries are not always repeated. Records with an inconclusive call do not appear. Active and inactive are the calls of the source. The call rests on the fitted dose curve; in most records, active means well fitted inhibition curve with a large enough effect; inconclusive means small, poorly fitted or top-dose-only effect, or effect the other way; inactive means no such curve, though single readings can be large or run the other way.

test: Confirmation Concentration-Response Assay for lipid storage modulators: for probe SAR; conditions: Drosophila S3 cells, BODIPY lipid droplet fluorescence, 18-24 h; series mostly up to 46.1 µM; activity change, negative = lipid storage inhibition: at the top concentration
Text: NIH Molecular Libraries Probe Production Centers Network [MLPCN] NIH Chemical Genomics Center [NCGC] MLPCN Grant: 1 R03 MH085686-01 Assay Submitter (PI): Beller, Mathias; Max-Planck-Institut fur Biophysikalische Chemie NCGC Assay Overview: Storing lipids as a reservoir for energy or the anabolism of elementary metabolites is a common feature of probably all cells and is conserved from bacteria to humans. The universal cellular lipid storage organelle is the so-called lipid storage droplet (LD). Although ubiquitous, LDs share a simple structure composed of a hydrophobic core that harbors the storage lipids, which is shielded by a droplet-specific phospholipid monolayer to which proteins are attached. The current model of LD biogenesis involves an incorporation of the lipid core into the membrane leaflets of the endoplasmic reticulum (ER) followed by a subsequent budding-like maturation of a LD, which ultimately pinches off. Once released, LD volume can increase by localized lipogenesis or fusion of existing droplets. Storage lipids are re-mobilized enzymatically by lipase activity. Lipase regulation in the adipocyte is heavily studied and involves multiple components including catecholamine signaling, the LD-associated proteins Perilipin and comparative gene identification-58 (CGI-58) and at least two lipases named hormone sensitive lipase (HSL) and adipocyte triglyceride lipase (ATGL). LD regulation outside of the adipocyte is poorly understood and only few components are known. However, there is an urgent need to learn more about ectopic fat depots as mislocalized storage of lipids, for example in the liver or muscle, is an eminent health problem associated with insulin resistance or the metabolic syndrome. We developed a laser-scanning cytometer assay to enable 1,536-well screening and combined the results of the small molecules screen with an RNAi database based on lipid storage.
We dispensed 4 uL of cells at 1.25 x 10^6 cells/mL into LoBase Aurora COC 1,536-well plates (black walled, clear bottom) with a bottle-valve solenoid-based dispenser (Aurora) to obtain 5,000 cells/well. Triacsin C (Sigma-Aldrich T-4540), an inhibitor of long-chain fatty acyl CoA synthetase that blocks synthesis of triglycerides, was used as a positive control for lipid under-storage. A total of 23 nL of compound solution of different concentrations were transferred to the assay plates using a Kalypsys pin tool equipped with a 1,536-pin array containing 10-nL slotted pins (FP1S10, 0.457-mm diameter, 50.8 mm long; V&P Scientific). One microliter of oleic acid (400 uM) was added, and the plate was lidded with stainless steel rubber gasket lined lids containing pinholes. After 18-24 h incubation at 24 degree Celsius and 95% humidity, 4 uL of the dyes BODIPY 493/503 (Molecular Probes) and the Cell Tracker Red CMTPX dye (Molecular Probes) were added to the wells to stain lipid droplets and enumerate cell number, respectively. Fluorescence was detected by excitation of the fluorophores with a 488-nm laser on an Acumen Explorer (TTP Lab Tech). The total intensity in channel 1 (500-530 nm) reflected lipid droplet accumulation. Cells were detected using channel 3 (575- 640 nm) with 5-um width and 100-um depth filters. The ratio of the total intensity in PMT channel 1 over total intensity of channel 3 was also calculated. Percent activity was computed relative to an internal control (100% inhibited lipid droplet deposition due to the presence of 20 uM Triacsin C), which was added to 32 wells/plate.

Question: For O=C(NC1CCCc2c1cnn2-c1ccc(F)cc1F)c1ccc2cc[nH]c2c1 (stereo not given), which Potency is on record?
Answer: 7.71 µM (active)

Question: Which “activity change, negative = lipid storage inhibition” value does the source give for CCn1c(C(=O)NCCc2ccc(OC)cc2)cc2sccc21 here?
Answer: 108% (inactive)

Question: With O=C(Cc1ccccc1)NC1CCCc2c1cnn2-c1ccc(F)cc1F (stereo not given) as the molecule, how does the “activity change, negative = lipid storage inhibition” value read?
Answer: -6.41% (inactive)

Question: With CCOc1ccc(CCNC(=O)c2cc3sccc3n2C)cc1OCC as the molecule, how does the Potency read?
Answer: 0.499 µM (active)

Question: For CCn1c(C(=O)NCCc2ccc(OC)c(OC)c2)cc2sccc21, which Potency is on record?
Answer: 3.97 µM (active)

Question: With COc1ccc(-c2csc(NC(=O)Cc3cccs3)n2)cc1 as the molecule, how does the Potency read?
Answer: 25 µM (active)

Question: Which “activity change, negative = lipid storage inhibition” value does the source give for CCOc1ccc(CCNC(C)=O)cc1OCC here?
Answer: 41.6% (inactive)

Question: With CC1(C)CCC(c2ccc(Cl)cc2)=C(CN2CCN(c3ccc(C(=O)NS(=O)(=O)c4ccc(N[C@H](CCN5CCOCC5)CSc5ccccc5)c(S(=O)(=O)C(F)(F)F)c4)cc3)CC2)C1 as the molecule, how does the Potency read?
Answer: 0.996 µM (active)

Question: For CCOC(=O)C1CCN(C(=O)C2(NC(=O)Nc3ccc(F)cc3F)CCCCC2)CC1, which Potency is on record?
Answer: 0.888 µM (active)

Question: Which Potency does the source give for O=C(NC1CCCc2c1cnn2-c1ccc(F)cc1F)c1cnccn1 (stereo not given) here?
Answer: 0.25 µM (active)

Question: For CCOC(=O)C1CCN(C(=O)C2(NC(=O)Nc3ccccc3Cl)CCCCC2)CC1, which Potency is on record?
Answer: 1.44 µM (active)

Question: With O=C(Cc1cccs1)Nc1nc(-c2ccc3c(c2)CCC3)cs1 as the molecule, how does the “activity change, negative = lipid storage inhibition” value read?
Answer: -3.86% (inactive)

Question: With CCOc1ccc(CCNC(=O)c2cc3sccc3n2Cc2ccc(OC(F)F)cc2)cc1OCC as the molecule, how does the Potency read?
Answer: 0.0063 µM (active)

Question: For O=C(NC1CCCc2c1cnn2-c1ccc(F)cc1F)c1cccc(F)c1F (stereo not given), which Potency is on record?
Answer: 0.315 µM (active)

Question: With CCOc1ccc(CCNC(=O)c2cc3sccc3n2Cc2ccc(Cl)c(F)c2)cc1OCC as the molecule, how does the Potency read?
Answer: 0.0063 µM (active)

Question: Which Potency does the source give for CCOc1ccc(CCNC(=O)c2cc3sc(Cl)cc3n2CC)cc1OCC here?
Answer: 2.23 µM (active)

Question: With O=C(NC1CCCc2c1cnn2-c1ccc(F)cc1F)c1ccsc1 (stereo not given) as the molecule, how does the Potency read?
Answer: 0.0315 µM (active)

Question: For CCOc1ccc(CCNC(=O)c2cc3sccc3n2CC)cc1OCC, which Potency is on record?
Answer: 0.158 µM (active)

Question: Which Potency does the source give for CCOC(=O)C1CCN(C(=O)C(C)(C)NC(=O)Nc2ccccc2Cl)CC1 here?
Answer: 0.628 µM (active)

Question: Which Potency does the source give for COc1ccc(CCNC(=O)c2cc3sccc3n2Cc2ccc(Cl)cc2)cc1OC here?
Answer: 0.194 µM (active)

Question: Which Potency does the source give for O=C(NC1CCCc2c1cnn2-c1ccc(F)cc1F)c1cccs1 (stereo not given) here?
Answer: 0.0177 µM (active)

Question: For O=C(NC1CCCCC1)NC1(C(=O)N2CCCC2)CCCCC1, which “activity change, negative = lipid storage inhibition” value is on record?
Answer: 21% (inactive)

Question: For CCOC(=O)C1CCCN(C(=O)C2(NC(=O)Nc3ccc(F)cc3F)CCCCC2)C1 (stereo not given), which “activity change, negative = lipid storage inhibition” value is on record?
Answer: -2.41% (inactive)

Question: Which Potency does the source give for O=C(NC1CCCc2c1cnn2-c1ccc(F)cc1F)c1ccccn1 (stereo not given) here?
Answer: 8.7 nM (active) and 7.9 nM (active)

Question: With O=C(NC1CCCc2c1cnn2-c1ccc(F)cc1F)c1c(F)cccc1Cl (stereo not given) as the molecule, how does the Potency read?
Answer: 3.53 µM (active)

Question: Which Potency does the source give for O=C(NC1CCCc2c1cnn2-c1ccc(F)cc1F)c1ccc(F)cc1 (stereo not given) here?
Answer: 0.445 µM (active)

Question: Which Potency does the source give for O=C(NC1CCCc2c1cnn2-c1ccc(F)cc1F)c1cccc(=O)[nH]1 (stereo not given) here?
Answer: 7.91 µM (active)

Question: For CCOc1ccc(CCNC(=O)c2cc3sccc3[nH]2)cc1OCC, which Potency is on record?
Answer: 7.91 µM (active)

Question: For CCOc1ccc(CCNC(=O)c2cc3sccc3n2Cc2cccnc2)cc1OCC, which Potency is on record?
Answer: 0.353 µM (active)

Question: For S=C(Nc1cc(Cl)ccc1Oc1ccccc1)N1CCN(c2ncccn2)CC1, which Potency is on record?
Answer: 12.5 µM (active)

Question: For CCOc1ccc(CCNC(=O)c2cc3ccccc3n2C)cc1OCC, which Potency is on record?
Answer: 7.91 µM (active)

Question: For CCOC(=O)C1CCN(C(C)C(=O)NC(=O)NC2CCCCC2)CC1 (stereo not given), which “activity change, negative = lipid storage inhibition” value is on record?
Answer: 25.6% (inactive)

Question: Which Potency does the source give for CCOc1ccc(CCNC(=O)c2cc3sccc3n2C(C)C)cc1OCC here?
Answer: 0.0996 µM (active)

Question: Which Potency does the source give for CCOc1ccc(CCNC(=O)c2cc3sc(CC)cc3n2C)cc1OCC here?
Answer: 1.22 µM (active)

Question: Which Potency does the source give for Cn1c(=O)n(-c2ccc(C(C)(C)C#N)cc2)c2c3cc(-c4cnc5ccccc5c4)ccc3ncc21 here?
Answer: 1.12 µM (active)

Question: For CCOc1ccc(CCNC(=O)C2COc3ccccc3O2)cc1OCC (stereo not given), which Potency is on record?
Answer: 11.2 µM (active)

Question: Which “activity change, negative = lipid storage inhibition” value does the source give for COc1ccc(-c2csc(NC(=O)CSc3nnc(NC4CC4)s3)n2)cc1OC here?
Answer: -5.24% (inactive)

Question: For O=C(NC1CCCc2c1cnn2-c1cc(F)cc(F)c1)c1ccc(F)cc1Cl (stereo not given), which Potency is on record?
Answer: 2.23 µM (active)

Question: Which Potency does the source give for O=C(NC1CCCc2c1cnn2-c1ccc(F)cc1F)c1ccncc1 (stereo not given) here?
Answer: 9.96 µM (active)

Question: Which Potency does the source give for O=C(NC1CCCc2c1cnn2-c1ccccc1F)c1cccc2nccnc12 (stereo not given) here?
Answer: 2.74 µM (active)
